From PubChem BioAssay AID2783 (National Center for Advancing Translational Sciences (NCATS), 2010)
Records with an inconclusive call do not appear. Calls of active or inactive are those of the source. Calls follow the shape of the dose curve; as a rule, active = well fitted inhibition curve with a large enough effect in the polarisation, with a control signal flat (not every such curve was filed as active); inconclusive = small, poorly fitted or top-dose-only effect, or effect the other way, or a change in a side signal; inactive = no such curve, though single readings can be large or run the other way; the % refers to the polarisation.

Target: Menin (Homo sapiens) (UniProt O00255)
Test: Confirmation of Inhibitors Targeting the Menin-MLL Interaction in MLL Related Leukemias: Competition With Fluorescein Labeled MLL-derived Peptide
Details: Fluorescence polarization, fluorescein-MLL peptide displacement from menin; series mostly up to 100 µM; activity change, negative = inhibition: at the top concentration
% is scaled to controls: 0 for no effect and ±100 for the full control effect.

Sequence of Menin (Homo sapiens) (O00255 whole entry, looked up): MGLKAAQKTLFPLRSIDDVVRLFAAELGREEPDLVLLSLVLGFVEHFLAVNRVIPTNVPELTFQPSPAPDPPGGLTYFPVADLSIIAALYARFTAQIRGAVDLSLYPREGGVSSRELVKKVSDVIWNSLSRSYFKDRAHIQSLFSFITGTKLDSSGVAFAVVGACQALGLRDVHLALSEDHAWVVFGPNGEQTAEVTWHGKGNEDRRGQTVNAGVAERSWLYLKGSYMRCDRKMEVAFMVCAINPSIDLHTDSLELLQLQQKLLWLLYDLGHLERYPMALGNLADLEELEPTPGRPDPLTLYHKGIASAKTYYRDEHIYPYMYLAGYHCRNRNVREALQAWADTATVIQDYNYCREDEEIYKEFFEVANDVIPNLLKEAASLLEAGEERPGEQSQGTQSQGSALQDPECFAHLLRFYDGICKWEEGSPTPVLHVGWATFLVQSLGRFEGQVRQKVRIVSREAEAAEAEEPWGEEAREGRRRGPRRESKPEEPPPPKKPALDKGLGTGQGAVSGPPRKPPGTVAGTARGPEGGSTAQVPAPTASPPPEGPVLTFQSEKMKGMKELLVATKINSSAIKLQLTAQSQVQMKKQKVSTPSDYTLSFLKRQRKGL

Activity change, negative = inhibition, inactive:
COc1cnc(-c2ccccn2)nc1N(C)c1ccccc1 1.97%
CCc1ccc(CNC(=O)CCS(=O)(=O)Cc2ccccc2F)cc1 -4.29%
CC1CN(c2c3c(nc4ncnn24)CCCC3)CC(C)O1 (configuration not stated) -1.31%
CC(C)Sc1nc(N2CCOCC2)c2c3c(sc2n1)COC(C)(C)C3 -14.8%
CCc1oc2ccccc2c1C(=O)c1cc(Br)c(O)c(Br)c1 -17.9%
CCOC(=O)Cn1c2ccccc2n2nc(CCC(=O)O)c(=O)nc12 -2.55%
CC(Sc1nnc(Nc2ccccc2)s1)C(=O)Nc1nc(-c2ccccc2)cs1 (configuration not stated) 7.12%
CC(=O)c1cccc(NS(=O)(=O)c2ccc(N/C=C\C(=O)c3ccc(F)cc3)cc2)c1 -7.96%
O=C(NNCS(=O)(=O)O)c1ccncc1 -5.26%
O=C(CSc1nnnn1-c1ccc(O)cc1)N1N=C(c2ccc3ccccc3c2)CC1c1ccccc1 (configuration not stated) -12.2%
Cc1cccc(NC(=O)CSc2nc3ccc(NC(=O)CSc4nnnn4-c4ccccc4)cc3s2)c1C 36.8% [at 288 µM]
CCCc1nc2c(=O)[nH]c3ccccc3c2o1 -14.1%
COc1cc2c(cc1NC(=S)NC(=O)c1c(OC)cccc1OC)oc1ccccc12 -15%
Cc1ccc(-c2csc(NC(=O)c3ccc(S(=O)(=O)N4CCc5ccccc54)cc3)n2)cc1 -0.485%
COc1ccc(NC2=C(NCCO)C(=O)c3ccccc3C2=O)cc1 3.49% [at 288 µM]
Cc1cc2cc(C(c3nnnn3CC3CCCO3)N3CCCc4ccccc43)c(=O)[nH]c2cc1C (configuration not stated) -9.39%
C=C1CCC[C@]2(C)C[C@H]3OC(=O)C(CNCCN(CC)CC)[C@H]3CC12 (some centres not stated) -4.69%
